# Target: T1, Aspartate--tRNA(Asp/Asn) ligase (Mycobacterium tuberculosis (strain ATCC 25618 / H37Rv)) (UniProt P9WFW3); also: in the data most compounds retested in dose-response had high values
# T1 sequence (whole entry): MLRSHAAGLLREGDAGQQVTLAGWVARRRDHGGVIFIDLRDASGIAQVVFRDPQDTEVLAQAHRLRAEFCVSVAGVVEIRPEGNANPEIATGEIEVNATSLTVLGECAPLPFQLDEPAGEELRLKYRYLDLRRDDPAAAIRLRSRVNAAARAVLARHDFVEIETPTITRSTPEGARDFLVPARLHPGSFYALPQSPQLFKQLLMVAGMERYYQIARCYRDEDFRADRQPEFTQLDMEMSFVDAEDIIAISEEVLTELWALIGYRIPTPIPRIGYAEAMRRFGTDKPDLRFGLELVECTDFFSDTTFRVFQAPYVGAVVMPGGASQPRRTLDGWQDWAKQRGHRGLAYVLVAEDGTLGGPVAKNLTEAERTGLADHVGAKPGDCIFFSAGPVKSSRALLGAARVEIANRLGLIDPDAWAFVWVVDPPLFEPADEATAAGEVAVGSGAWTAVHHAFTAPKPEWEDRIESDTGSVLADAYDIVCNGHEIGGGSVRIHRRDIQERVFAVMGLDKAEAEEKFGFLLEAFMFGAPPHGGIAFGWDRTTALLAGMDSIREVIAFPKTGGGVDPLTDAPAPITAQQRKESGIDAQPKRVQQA
# Test: Assay for Asp RNA synthetase-1 from Mycobacterium tuberculosis
# Assay type: functional
# Design: scale not given: direction of the effect not stated beside the values
# Conditions: 30 µM
row,SMILES,Percent Effect [%]
1,COCc1nc(C(=O)N2CCCC2c2noc(C(C)C)n2)cs1 (stereo not given),2.63
2,Cc1cccc(C)c1OCCC(=O)N1CCC(c2nncn2C)CC1,-2.43
3,COc1ccc(CCC(=O)Nc2cccnc2N2CCCC2)cc1Br,-3.21
4,c1cnc2c(c1)cc([C@H]1CCCO1)n2CCN1CCCCC1,-0.551
5,O=C1NCCN1C1CCCN(Cc2coc(-c3ccc(F)cc3)n2)C1 (stereo not given),-2.94
6,CC(C)c1cc(C(=O)N2CCN(Cc3ccsc3)CC2)n[nH]1,-1.06
7,Cc1ccc(C)n1-c1ccc(C(=O)NCCNc2ncccn2)cc1,5.76
8,O=C1CC2(CCN(CC3CCOC3)CC2)CN1Cc1cc(F)cc(F)c1 (stereo not given),-4.88
9,O=C1CC(c2ccc(C(=O)O)cc2)c2ncn(-c3ccccc3)c2N1 (stereo not given),19.5
10,O=c1nc(CNc2ccccc2)[nH]n1Cc1ccccc1,3.89
11,CCCn1nc2c(cc1=O)CN(CC(=O)Nc1ccncc1)CC2,2.52
12,CNc1oc(-c2cc(S(=O)(=O)N3CCCCCC3)c(C)o2)nc1C#N,2.56
13,NC(=O)COc1cccc(C(=O)N2CCCC(n3cccn3)C2)c1 (stereo not given),-6
14,COc1cccc(N2CCN(CC(O)c3cc(C)ccc3C)CC2)c1 (stereo not given),9.16
15,Cc1csc2ncc(-c3ccnc(N4CCN(C)CC4)n3)c(=O)n12,1.78
16,Cc1ccc(-c2ncc(C(=O)NCCNc3ncccn3)s2)c(C)c1,7.92
17,CN(C(=O)Cc1c[nH]c2ccccc12)C1CCN(c2ccccn2)CC1,-1.54
18,O=C(NCc1cc[nH]n1)NCC(c1ccco1)N1CCCC1 (stereo not given),0.607
19,Cc1nc(C)n(C2CCCN(C(=O)c3ccc4c(c3)COC4)C2)n1 (stereo not given),0.699
20,O=C(O)c1cc(S(=O)(=O)N2CCOc3ccccc32)ccc1F,-4.32

row,SMILES,Percent Effect [%]
1,CCC(=O)N1CCC(Cc2nccnc2Nc2ccccn2)CC1,-0.309
2,Cc1nnc2n1CCN(Cc1csc(-c3ccc(F)cc3)n1)C2,2.74
3,COC(=O)CS(=O)(=O)CCC(=O)N1CCCC1c1ccsc1 (stereo not given),-1.34
4,NCc1cnn(-c2ccccc2C(=O)NCCCn2ccnc2)c1,0.581
5,CN(C)CC1CN(Cc2coc(-c3cccs3)n2)CCO1 (stereo not given),2.66
6,CN(C)c1ccc(C(=O)N2CCN(C(=O)N3CCCCC3)CC2)nn1,-3.34
7,CC(=O)N1CCN(Cc2nnc(C(C)(C)C)o2)CC1,3.25
8,Cc1nc(N2CC[C@@H](NC(=O)c3cnccn3)[C@H](O)C2)c2ccsc2n1,-1.04
9,CN(C)C(=O)Cc1nc(CN2CCn3c(nnc3C3CC3)C2)cs1,-1.22
10,Cc1noc(C)c1C1CCCN1C(=O)CN1CC2(CCNCC2)OC1=O (stereo not given),-0.658
11,CC1CCN(C(=O)CN(Cc2ccco2)C2CC2)CC1,0.548
12,CC(NC(=O)c1ccc2c(c1)OCC(=O)N2)c1ccccc1F (stereo not given),7.05
13,c1cnc(N2CCC3(CC2)CN(CC2CC2)c2ccccc23)nc1,3.62
14,Cc1cc(C)cc(C2(C(=O)NC(C)Cn3ccnc3)CC2)c1 (stereo not given),-2.37
15,CCOc1ccc(CNCCCn2ccnc2)cc1Br,-5.78
16,COc1ccc(C)cc1CSCCn1nc2ccccn2c1=O,-3.83
17,CNC(=O)CSc1nc2c(cnn2Cc2ccc(F)cc2)c(=O)[nH]1,-1.18
18,O=c1[nH]c(CCN2CCCC(Cn3cncn3)C2)nc2ccccc12 (stereo not given),-3.23
19,CC(C)c1cc(NCC(C)N2CCCC2)n2nccc2n1 (stereo not given),1.77
20,CN(C)S(=O)(=O)N1CC[C@@H]2CN(Cc3cnn(C)c3)C[C@@H]2C1,6.22

# Target: Shiga toxin 2 (Escherichia coli O157:H7) (UniProt P09385+P09386)
# Test: E. coli 0.157:H7 Shiga Toxin SOP - stx2 screening assay
# Assay type: functional
# Design: scale not given: direction of the effect not stated beside the values
# Conditions: 30 µM
row,SMILES,Percent Effect [%]
1,COCc1nc(C(=O)N2CCCC2c2noc(C(C)C)n2)cs1 (stereo not given),-5.18
2,Cc1cccc(C)c1OCCC(=O)N1CCC(c2nncn2C)CC1,-9.22
3,COc1ccc(CCC(=O)Nc2cccnc2N2CCCC2)cc1Br,28.3
4,c1cnc2c(c1)cc([C@H]1CCCO1)n2CCN1CCCCC1,-28.2
5,O=C1NCCN1C1CCCN(Cc2coc(-c3ccc(F)cc3)n2)C1 (stereo not given),-27.1
6,CC(C)c1cc(C(=O)N2CCN(Cc3ccsc3)CC2)n[nH]1,9.72
7,Cc1ccc(C)n1-c1ccc(C(=O)NCCNc2ncccn2)cc1,7.86
8,O=C1CC2(CCN(CC3CCOC3)CC2)CN1Cc1cc(F)cc(F)c1 (stereo not given),2.13
9,O=C1CC(c2ccc(C(=O)O)cc2)c2ncn(-c3ccccc3)c2N1 (stereo not given),-25.4
10,O=c1nc(CNc2ccccc2)[nH]n1Cc1ccccc1,2.45
11,CCCn1nc2c(cc1=O)CN(CC(=O)Nc1ccncc1)CC2,-19.5
12,CNc1oc(-c2cc(S(=O)(=O)N3CCCCCC3)c(C)o2)nc1C#N,-18.8
13,NC(=O)COc1cccc(C(=O)N2CCCC(n3cccn3)C2)c1 (stereo not given),-18.8
14,COc1cccc(N2CCN(CC(O)c3cc(C)ccc3C)CC2)c1 (stereo not given),-19.7
15,Cc1csc2ncc(-c3ccnc(N4CCN(C)CC4)n3)c(=O)n12,-20.6
16,Cc1ccc(-c2ncc(C(=O)NCCNc3ncccn3)s2)c(C)c1,-13.5
17,CN(C(=O)Cc1c[nH]c2ccccc12)C1CCN(c2ccccn2)CC1,5.44
18,O=C(NCc1cc[nH]n1)NCC(c1ccco1)N1CCCC1 (stereo not given),4.49
19,Cc1nc(C)n(C2CCCN(C(=O)c3ccc4c(c3)COC4)C2)n1 (stereo not given),-16.5
20,O=C(O)c1cc(S(=O)(=O)N2CCOc3ccccc32)ccc1F,-3.29

row,SMILES,Percent Effect [%]
1,CCC(=O)N1CCC(Cc2nccnc2Nc2ccccn2)CC1,11.3
2,Cc1nnc2n1CCN(Cc1csc(-c3ccc(F)cc3)n1)C2,3.01
3,COC(=O)CS(=O)(=O)CCC(=O)N1CCCC1c1ccsc1 (stereo not given),-0.403
4,NCc1cnn(-c2ccccc2C(=O)NCCCn2ccnc2)c1,10.4
5,CN(C)CC1CN(Cc2coc(-c3cccs3)n2)CCO1 (stereo not given),-25.6
6,CN(C)c1ccc(C(=O)N2CCN(C(=O)N3CCCCC3)CC2)nn1,-35
7,CC(=O)N1CCN(Cc2nnc(C(C)(C)C)o2)CC1,-4.69
8,Cc1nc(N2CC[C@@H](NC(=O)c3cnccn3)[C@H](O)C2)c2ccsc2n1,-6.15
9,CN(C)C(=O)Cc1nc(CN2CCn3c(nnc3C3CC3)C2)cs1,10.2
10,Cc1noc(C)c1C1CCCN1C(=O)CN1CC2(CCNCC2)OC1=O (stereo not given),-21
11,CC1CCN(C(=O)CN(Cc2ccco2)C2CC2)CC1,-5.22
12,CC(NC(=O)c1ccc2c(c1)OCC(=O)N2)c1ccccc1F (stereo not given),24
13,c1cnc(N2CCC3(CC2)CN(CC2CC2)c2ccccc23)nc1,-25
14,Cc1cc(C)cc(C2(C(=O)NC(C)Cn3ccnc3)CC2)c1 (stereo not given),-14.1
15,CCOc1ccc(CNCCCn2ccnc2)cc1Br,-77.4
16,COc1ccc(C)cc1CSCCn1nc2ccccn2c1=O,6.71
17,CNC(=O)CSc1nc2c(cnn2Cc2ccc(F)cc2)c(=O)[nH]1,-8.43
18,O=c1[nH]c(CCN2CCCC(Cn3cncn3)C2)nc2ccccc12 (stereo not given),-25.8
19,CC(C)c1cc(NCC(C)N2CCCC2)n2nccc2n1 (stereo not given),-11.9
20,CN(C)S(=O)(=O)N1CC[C@@H]2CN(Cc3cnn(C)c3)C[C@@H]2C1,-8.71

# Source: ChEMBL document CHEMBL3988442, “University of Dundee, Small-Polar-MMV Screening Library” (2021)
